We go through 26 compounds from PubChem BioAssay (Tox21).

Each structure is given as a SMILES string. “And” between values parts separate entries of the source, which are not always exact repeats. Identical values can stand only once. Records with an inconclusive call do not appear. Where a structure was tested more than once in an assay, its records may differ in their call. The source made the active and inactive calls. Unless noted, calls come from the whole dose curve; as a rule, active = well fitted curve in the direction sought with a large enough effect in the repeat runs; inconclusive = weak or mixed curves; inactive = no such curve, though single readings can be large; an effect the other way counts as inactive or inconclusive.

Test [1] can be described thus: qHTS assay to identify small molecule agonists of the estrogen receptor alpha (ER-alpha) signaling pathway in the presence of an antagonist - cell viability counter screen (AID 1259386).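 Note: cells exposed to compounds for 22 h at 37 °C before the viability read; nearly all actives have a fitted effect of over 30% in size.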 Note: potency is the fitted concentration of half-maximal effect. The procedure, abridged: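 Viability counter screen using VM7Luc4E2 (full-length ER-alpha, four ERE-luciferase). The cells were treated with compounds alongside ICI-182,780 10.0nM for 22hr, and live-cell protease fluorescence was quantified with CellTiter-Fluor.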
A general note: qHTS replaces the single test concentration by a dilution series.

In test [2] the target is Progesterone receptor (Homo sapiens) (UniProt P06401). The experiment in a line: qHTS assay to identify small molecule agonists of the progesterone receptor (PR) signaling pathway (AID 1346784; calls by dose curve; note: nearly all actives have a fitted effect of over 30% in size). The procedure, abridged: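 Agonist mode, quantitative HTS format in a HEK 293T line expressing a UAS-controlled beta-lactamase reporter; 16 hr compound exposure at 37C in 2% charcoal-stripped FBS, then LiveBLAzer B/G FRET fluorescence.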
Sequence of Progesterone receptor (Homo sapiens) (P06401 whole entry, looked up): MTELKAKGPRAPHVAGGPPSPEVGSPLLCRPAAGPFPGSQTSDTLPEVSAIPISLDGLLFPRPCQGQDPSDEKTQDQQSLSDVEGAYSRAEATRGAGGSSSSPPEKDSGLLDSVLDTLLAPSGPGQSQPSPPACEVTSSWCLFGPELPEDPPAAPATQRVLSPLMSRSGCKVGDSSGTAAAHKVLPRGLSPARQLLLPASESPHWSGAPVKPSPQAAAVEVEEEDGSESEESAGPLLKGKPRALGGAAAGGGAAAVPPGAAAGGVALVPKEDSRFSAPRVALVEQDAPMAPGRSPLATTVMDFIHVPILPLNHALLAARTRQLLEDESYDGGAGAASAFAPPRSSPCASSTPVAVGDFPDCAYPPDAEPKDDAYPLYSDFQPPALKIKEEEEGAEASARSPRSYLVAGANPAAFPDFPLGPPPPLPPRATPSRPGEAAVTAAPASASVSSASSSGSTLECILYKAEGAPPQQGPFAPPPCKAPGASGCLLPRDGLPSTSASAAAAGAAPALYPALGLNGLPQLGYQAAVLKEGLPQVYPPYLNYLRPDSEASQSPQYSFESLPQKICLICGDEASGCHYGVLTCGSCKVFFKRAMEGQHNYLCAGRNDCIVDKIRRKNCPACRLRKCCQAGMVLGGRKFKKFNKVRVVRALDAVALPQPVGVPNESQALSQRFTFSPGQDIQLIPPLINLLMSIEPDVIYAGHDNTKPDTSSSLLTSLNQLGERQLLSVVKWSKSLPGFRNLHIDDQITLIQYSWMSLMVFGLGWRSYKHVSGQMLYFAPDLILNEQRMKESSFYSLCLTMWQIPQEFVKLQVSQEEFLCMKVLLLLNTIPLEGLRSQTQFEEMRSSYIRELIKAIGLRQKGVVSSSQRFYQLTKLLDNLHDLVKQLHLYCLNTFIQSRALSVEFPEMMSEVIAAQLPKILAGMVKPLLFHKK

Test [3] shares this target. The experiment in a line: qHTS assay to identify small molecule antagonists of the progesterone receptor (PR) signaling pathway (AID 1346795; active = well fitted inhibition curve with a large enough effect in the signal ratio in the repeat runs, not every such curve was filed as active; the % refers to the signal ratio; note: potency is the fitted concentration of half-maximal effect). The procedure, abridged:
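HEK293T PR-UAS-bla reporter cells in charcoal-stripped serum (2%) received compound after a 6 hr settling period, followed by R5020 agonist at 1 nM final; 16 hr incubation preceded the FRET substrate step and fluorescence measurement.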

Test [4] in a line: qHTS assay to identify small molecule antagonists of the progesterone receptor (PR) signaling pathway - cell viability counter screen (AID 1346798). Note: series mostly up to about 92 µM; nearly all actives have a fitted effect of over 50% in size. The procedure, abridged:
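Same-well multiplex: after 16 hr at 37C with compound and R5020 stimulation, HEK293T cells carrying a UAS-bla reporter received LiveBLAzer substrate (2 hr RT), then CellTiter-Glo (30 min RT) for luminescent viability.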

The nature of test [5]: qHTS assay to identify small molecule agonists of the progesterone receptor (PR) signaling pathway - cell viability counter screen (AID 1346799; calls by dose curve; note: nearly all actives have a fitted effect of over 45% in size). The procedure, abridged:
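Counter screen for cytotoxicity: compound-treated PR-UAS-bla HEK293T cells (16 hr, 37C, 5% CO2) were assayed with CellTiter-Glo, luminescence measured after 30 min at room temperature.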

Test [6] can be described thus: qHTS assay to identify small molecule antagonists of the TGF-beta/Smad signaling pathway - cell viability counter screen (AID 1346824). Note: nearly all actives have a fitted effect of over 50% in size. The procedure, abridged: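 SBE-bla HEK 293T cells, incubated overnight, then compound plus 0.25 ng/mL TGF-beta1 (stock added) for 5 hr at 37 C. Viability was read in the same wells by CellTiter-Glo luminescence after 30 min at room temperature.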

The nature of test [7]: qHTS assay to identify small molecule agonists of the TGF-beta/Smad signaling pathway - cell viability counter screen (AID 1346829). Note: top concentration of the series differs between compounds; nearly all actives have a fitted effect of over 45% in size. The procedure, abridged: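 HEK 293T SBE-bla line, 5 hr compound exposure at 37 C, multiplexed CellTiter-Glo viability read by luminescence.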
Test [8] is described as follows: qHTS assay to identify small molecule agonists of the TGF-beta/Smad signaling pathway (AID 1346859; active = well fitted activation curve with a large enough effect in the signal ratio in the repeat runs, not every such curve was filed as active; the % refers to the signal ratio; note: series mostly up to about 77 µM). The procedure, abridged: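 Smad-responsive beta-lactamase reporter cells (HEK 293T) received compounds from DMSO stocks after overnight attachment, were incubated 5 hr, then treated 2 hr with FRET substrate before dual-emission fluorescence measurement (405 nm excitation).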

Test [9] deals with Thyrotropin-releasing hormone receptor (Homo sapiens) (UniProt P34981). The experiment in a line: qHTS assay to identify small molecule antagonists of the thyrotropin-releasing hormone receptor (TRHR) signaling pathway (AID 1346877; active = well fitted inhibition curve with a large enough effect in the repeat runs, not every such curve was filed as active; note: series mostly up to about 51 µM). The procedure, abridged:
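Following an 18 h incubation at 37 °C and a 2 h calcium dye load, TRHR-HEK293 cells were exposed to compound (5 min, room temperature) and challenged with TRH, 1 nM final.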

For test [10] the target is unchanged. The experiment in a line: qHTS assay to identify small molecule agonists of the thyrotropin-releasing hormone receptor (TRHR) signaling pathway (AID 1346891; calls by dose curve;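 note: HEK293 cells expressing TRHR with calcium dye readout; series mostly up to about 58 µM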). The procedure, abridged:
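Agonist-mode calcium mobilisation screen: TRHR-transfected HEK293 cells cultured overnight (18 h), dye-loaded for 2 h at 37 °C, exposed to compounds, and monitored by fluorescence for 3 min.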

Sequence of Thyrotropin-releasing hormone receptor (Homo sapiens) (P34981 whole entry, looked up): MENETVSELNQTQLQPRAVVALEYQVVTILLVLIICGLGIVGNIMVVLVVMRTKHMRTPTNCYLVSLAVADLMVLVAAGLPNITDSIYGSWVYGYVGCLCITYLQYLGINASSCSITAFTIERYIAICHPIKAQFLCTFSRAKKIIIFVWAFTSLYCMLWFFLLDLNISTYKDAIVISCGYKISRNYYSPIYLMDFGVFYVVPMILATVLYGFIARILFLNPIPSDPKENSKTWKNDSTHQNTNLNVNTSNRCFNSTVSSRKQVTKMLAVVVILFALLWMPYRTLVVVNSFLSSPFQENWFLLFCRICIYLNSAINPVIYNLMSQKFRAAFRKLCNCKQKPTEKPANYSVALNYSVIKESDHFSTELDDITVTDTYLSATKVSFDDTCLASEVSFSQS

For the compound `Cn1c([N+](=O)[O-])cnc1COC(N)=O`, the Potency result in test [1], in test [2], in test [3], in test [4], in test [5] and in [6] was “inactive” throughout. In addition, the Potency entry in [7] is “inactive”. In addition, the compound was classed as inactive in test [8].

On to `OC[C@@H](O)[C@H](O)[C@H](O)[C@@H](O)CO`, for which the Potency result in test [1], in test [2], in [3], in [4], in [5] and in test [6] was “inactive” in each case. For the same compound, in [7], the Potency result is “inactive”. Further, the result in test [8] was inactive.

On to `CC1=C(CC(=O)O)c2cc(F)ccc2/C1=C\c1ccc(S(C)=O)cc1` (stereo not drawn), for which the Potency result in test [1], in [2], in [3], in [4], in [5] and in [6] was “inactive” throughout. The Potency entry in [7] is “inactive”.

Turning to `C=C1C2CCC(C2)C1(C)C` (stereo not drawn), the Potency result in [1], in [2], in [3], in [4], in test [5] and in test [6] was “inactive” each time. Besides, the Potency result in test [7] and in test [10] was “inactive” in each case. Further, the outcome in test [8] and in [9] was inactive.

Turning to `Cc1cc(NS(=O)(=O)c2ccc(N)cc2)no1`, the Potency result in test [1], in [2], in test [3], in [4], in test [5] and in test [6] was “inactive” throughout. The Potency entry in [7] is “inactive”. In addition, in test [8], the compound was classed as inactive.

As to `O=[N+]([O-])c1cccc(Cl)c1`, the Potency entry in test [1], in test [2], in test [3], in test [4], in test [5] and in [6] was “inactive” throughout. In addition, the Potency result in test [7] and in test [10] was “inactive” throughout. Besides, the compound was classed as inactive in [8] and in [9].

Turning to `NCCc1ccc(O)c(O)c1`, the Potency in test [1] is 27.4 µM (active) and inactive. The Potency entry in test [2], in [3], in test [4], in test [5], in [6] and in test [7] was “inactive” throughout. In addition, the Potency result in test [10] is “inactive”. The result in test [8] and in test [9] was inactive.

`CC1=C(/C=C/C(C)=C/C=C/C(C)=C/CO)C(C)(C)CCC1`: the Potency entry in test [1], in test [2], in [3], in [4], in test [5] and in [6] was “inactive” in each case. Besides, the Potency result in test [7] and in test [10] was “inactive” in each case. The result in [8] and in [9] was inactive.

For the compound `CN(C)c1cccc(O)c1`, the Potency entry in test [1], in [2], in test [3], in [4], in test [5] and in test [6] was “inactive” throughout. Also, the Potency entry in test [7] and in test [10] was “inactive” in each case. Also, the compound was called inactive in test [8] and in test [9].

For `CCCCCCC(C)(C)S`, the Potency entry in test [1], in [2], in test [3], in test [4], in test [5] and in test [6] was “inactive” each time. Moreover, the Potency result in test [7] and in test [10] was “inactive” each time. Moreover, the compound was called inactive in test [8] and in test [9].

In the case of `C[C@@H]1O[C@@H](OC[C@H]2O[C@@H](Oc3c(-c4ccc(O)c(O)c4)oc4cc(O)cc(O)c4c3=O)[C@H](O)[C@@H](O)[C@@H]2O)[C@H](O)[C@H](O)[C@H]1O`, the Potency in test [1] was 54.9 µM (active). The Potency result in test [2], in test [3], in [4], in test [5], in test [6] and in [7] was “inactive” in each case. In addition, the Potency result in test [10] is “inactive”. The call in [8] and in [9] was inactive.

In the case of `CCC(C)C=O` (stereo not drawn), the Potency result in test [1], in [2], in test [3], in [4], in test [5] and in [6] was “inactive” throughout. Further, the Potency entry in [7] and in test [10] was “inactive” each time. The compound was classed as inactive in test [8] and in test [9].

As for `CCCCC/C=C\C/C=C\CCCCCCCC(=O)OC`, the Potency entry in [1], in test [2], in test [3], in [4], in test [5] and in test [6] was “inactive” each time. The Potency result in [7] is “inactive”. In [8], the compound was called inactive.

For `C=C(C#N)C(=O)OCC`, the Potency entry in test [1], in [2], in test [3], in test [4], in [5] and in test [6] was “inactive” each time. Further, the Potency result in test [7] and in [10] was “inactive” throughout. For the same compound, the compound was classed as inactive in test [8] and in test [9].

Turning to `CC(C)(C)C(=O)C1C(=O)c2ccccc2C1=O`, the Potency in test [1] was 60.5 µM (active) and 61.1 µM (active). The Potency entry in test [2], in [3], in test [4], in [6] and in [7] was “inactive” each time. Besides, the compound was classed as inactive in [8].

For the compound `CCCCC(CC)COC(=O)/C=C\C(=O)OCC(CC)CCCC` (stereo not drawn), the Potency entry in test [1], in [2], in [3], in test [4], in test [6] and in test [7] was “inactive” throughout. Further, the Potency result in test [10] is “inactive”. For the same compound, the call in test [8] and in [9] was inactive.

On to `CCCCCCCCCCCCOCC1CO1` (stereo not drawn), for which the Potency entry in test [1], in [2], in test [3], in [4], in test [5] and in test [6] was “inactive” each time. The Potency entry in test [7] and in [10] was “inactive” in each case. Moreover, the outcome in test [8] and in test [9] was inactive.

On to `CCCCCCCCCC(=O)O`, for which the Potency result in test [1], in [2], in [3], in test [4], in [6] and in [7] was “inactive” in each case. The Potency entry in [10] is “inactive”. For the same compound, the compound was called inactive in test [8] and in test [9].

As to `C/C=C(C)/C=C/C=C(C)C`, the Potency entry in [1], in test [2], in [3], in test [4], in test [6] and in [7] was “inactive” throughout. Besides, the compound was called inactive in test [8].

`O=S(=O)(Oc1ccc(Cl)cc1Cl)c1ccccc1`: the Potency entry in test [1], in test [2], in test [4], in test [6] and in [7] was “inactive” each time. In addition, in test [3], the Potency was 8.78 µM (active) and 12.2 µM (active). The compound was called inactive in [8].

Regarding `CCCCC(CC)C(=O)OCCOCCOCCOC(=O)C(CC)CCCC` (stereo not drawn), the Potency result in test [1], in test [2], in test [3], in [4], in [5] and in test [6] was “inactive” each time. Further, the Potency result in test [7] and in [10] was “inactive” throughout. The result in test [8] and in test [9] was inactive.

Take `OC[C@@H](O)[C@@H](O)[C@H](O)[C@@H](O)CO`: the Potency result in [1], in test [2], in test [3], in test [4], in test [6] and in test [7] was “inactive” throughout. In addition, the call in [8] was inactive.

On to `C=C(C)C(=O)OCC(CC)(COC(=O)C(=C)C)COC(=O)C(=C)C`, for which the Potency result in [1], in test [2], in test [3], in test [4], in [5] and in test [6] was “inactive” in each case. Also, the Potency entry in test [7] and in test [10] was “inactive” each time. In [9], the outcome was inactive.

For the compound `O=C(c1cc(O)c(O)c(O)c1)c1ccc(O)c(O)c1O`, the Potency in test [1] was 34.3 µM (active) and 30.6 µM (active). Also, the Potency result in test [2], in test [3], in test [4], in test [5], in test [6] and in [7] was “inactive” in each case. Besides, the Potency result in test [10] was “inactive”. For the same compound, the call in test [8] and in test [9] was inactive.

In the case of `CNC[C@H](O)[C@@H](O)[C@H](O)[C@H](O)CO`, the Potency result in test [1], in test [2], in [3], in [4], in test [6] and in test [7] was “inactive” throughout. The Potency entry in [10] was “inactive”. Also, the compound was classed as inactive in test [8] and in [9].

`CC1(C)CC(N=C=O)CC(C)(CN=C=O)C1` (stereo not drawn): the Potency entry in [1], in test [2], in test [3], in test [4], in test [5] and in test [6] was “inactive” throughout. The Potency result in test [7] and in test [10] was “inactive” each time. In addition, the call in [8] and in [9] was inactive.
